Experimental data taken from PubChem BioAssay (EPA / NIEHS).
Calls of active or inactive are those of the source. The calls were made as follows: active = hit-call score of the fitted dose curve at least 0.9, where 1 is the maximum; inactive = score below 0.9.

Molecular target: CCAAT/enhancer-binding protein beta (Homo sapiens) (UniProt P17676)
Test: ATG_C_EBP_CIS: Attagene CIS-FACTORIAL HepG2 Assay for human CCAAT/Enhancer Binding Protein (C/EBP) beta (AID 2282927)
Conditions: HepG2 Attagene cis-factorial transcription factor reporter; actives raise or lower the signal
Method: ATG_CIS is a cell-based, multiplexed-readout assay that uses HepG2, a human liver cell line, with measurements taken at 24 hours after chemical dosing in a 24-well plate.ATG_C_EBP_CIS is one of 52 assay component(s) measured or calculated from the ATG_CIS assay. It is designed to make measurements of mRNA induction, a form of inducible reporter, as detected with fluorescence intensity signals by Reverse transcription polymerase chain reaction (RT-PCR) and Capillary electrophoresis technology.Data from the assay component ATG_C_EBP_CIS was analyzed into 1 assay endpoint. This assay endpoint, ATG_C_EBP_CIS, was analyzed with bidirectional fitting relative to DMSO as the negative control and baseline of activity. Using a type of inducible reporter, measures of mRNA for gain or loss-of-signal activity can be used to understand the reporter gene at the transcription factor-level as they relate to the gene CEBPB. Furthermore, this assay endpoint can be referred to as a primary readout, because this assay has produced multiple assay endpoints where this one serves a reporter gene function. To generalize the intended target to other relatable targets, this assay endpoint is annotated to the dna binding intended target family, where the subfamily is basic leucine zipper.
Human liver HepG2 cells are transiently transfected with multiple reporter transcription units (MRTUs) in 6-well plates using FuGene 6 reagent (Roche; 3 ml FuGene/1 mg DNA). The MRTU constructs are regulated by a cis-regulating element (promoter). […] A major difference between the CIS and TRANS system is that in CIS activities of endogenous TFs are measured, whereas the TRANS assay evaluates changes in activities of exogenous, chimeric NR-Gal4 proteins. […] At the end of 24 hour incubation, total RNA was isolated using TriZol reagent (Invitrogen). The isolated RNA is then reverse-transcribed using oligo(dT) primer and Mo-MLV reverse transcriptase (Invitrogen) with DNAse I (Ambion) treatment for 30 min. The one-tenth of the produced cDNA was amplified by PCR using Taq DNA polymerase (Invitrogen) and two reporter sequence-specific primers. The PCR products were fluorescently labeled by primer extension with 6-arboxyfluorescein (6-FAM) 5'-labeled reporter sequence-specific primer (2 min at 95 C, 20 s at 68 C and 10 min at 72 C) and these products were digested with 5U of HpaI (New England Biolabs) for 2h at 37 C. The fragments were purified using Qiaquick PCR columns (Qiagen), analyzed on an ABI 3130xL genetic analyzer (Applied Biosystems) with peak positions identified by using a set of X-rhodamine (ROX)-labeled MapMarker1000 molecular weight standards (BioVentures). The raw capillary electrophoresis data was processed using Attagraph software (Attagene).

Chain of CCAAT/enhancer-binding protein beta (Homo sapiens) (P17676 whole entry, looked up): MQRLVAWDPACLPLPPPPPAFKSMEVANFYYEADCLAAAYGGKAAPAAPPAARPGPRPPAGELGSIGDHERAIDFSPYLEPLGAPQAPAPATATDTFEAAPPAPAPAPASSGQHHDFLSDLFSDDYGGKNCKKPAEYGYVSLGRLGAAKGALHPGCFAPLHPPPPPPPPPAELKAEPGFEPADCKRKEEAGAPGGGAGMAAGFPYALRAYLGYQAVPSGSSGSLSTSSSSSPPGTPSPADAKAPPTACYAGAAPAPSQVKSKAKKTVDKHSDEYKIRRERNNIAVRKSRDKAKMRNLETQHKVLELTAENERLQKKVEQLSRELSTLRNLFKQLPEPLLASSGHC

| SMILES | outcome | AC50 |
| --- | --- | --- |
| c1ccc(P(c2ccccc2)c2ccccc2)cc1 | inactive |  |
| CCOC(=O)N(C)N=O | inactive |  |
| CC1OC(C)OC(C)O1 (stereo not given) | inactive |  |
| O=S(=O)(O)OOS(=O)(=O)O | inactive |  |
| COc1ccc(CO)cc1 | inactive |  |
| CC(=O)c1cc2c(cc1C)C(C)(C)C(C)CC2(C)C (stereo not given) |  | 108 µM (active) |
| N#CCCCCC#N | inactive |  |
| Oc1ccc(C2(c3ccc(O)cc3)c3ccccc3-c3ccccc32)cc1 |  | 17.1 µM (active) |
| C[N+](C)(C)CC(=O)O | inactive |  |
| Cc1cc(C)c(C2=C(OC(=O)CC(C)(C)C)C3(CCCC3)OC2=O)c(C)c1 | inactive |  |
| Clc1ccc(-c2ccccc2)cc1 | inactive |  |
| CC(C)(c1cc(Cl)c(O)c(Cl)c1)c1cc(Cl)c(O)c(Cl)c1 | inactive |  |
| C=CC(=O)OCCO |  | 123 µM (active) |
| Nc1ccccc1C(=O)OCCc1ccccc1 | inactive |  |
| CC1(C)[C@H](C(=O)O[C@H](C#N)c2cccc(Oc3ccccc3)c2)[C@@H]1C=C(Br)Br | inactive |  |
| CN(C)C(=O)C(c1ccccc1)c1ccccc1 | inactive |  |
| O=C(CCl)c1ccccc1 | inactive |  |
| Cl/C=C\CCl | inactive |  |
| O=C(O)C(Br)Br | inactive |  |
| C=CCN(CC=C)C(=O)C(Cl)Cl | inactive |  |

| SMILES | outcome | AC50 |
| --- | --- | --- |
| CC1CCC(=O)O1 (stereo not given) | inactive |  |
| O=[N+]([O-])c1ccc(Cl)cc1 | inactive |  |
| CCCCCCCCCCCC#N | inactive |  |
| CCOP(=O)(OCC)OCC | inactive |  |
| SCc1ccco1 | inactive |  |
| CCOP(=O)(OCC)Oc1ccc([N+](=O)[O-])cc1 | inactive |  |
| C[N+](C)=CCl | inactive |  |
| C=CC(=O)OCC(CC)CCCC (stereo not given) | inactive |  |
| CN(N=O)c1ccccc1 | inactive |  |
| CC(C)(Cl)Cl | inactive |  |
| CC(C)COP(=O)(OCC(C)C)OCC(C)C | inactive |  |
| N#CCCCl | inactive |  |
| Nc1c(Cl)c(Cl)c(Cl)c(Cl)c1Cl | inactive |  |
| N#CCNCC#N | inactive |  |
| Oc1cc(Cl)ccc1Cl | inactive |  |
| C[C@]12CC[C@H](O)C[C@H]1CC[C@@H]1[C@@H]2C[C@@H](O)[C@]2(C)[C@@H](C3=CC(=O)OC3)CC[C@]12O |  | 2.8 µM (active) |
| O=[N+]([O-])C=Cc1ccccc1 | inactive |  |
| c1ccc(Nc2ccc3ccccc3c2)cc1 | inactive |  |
| O=[N+]([O-])O.O=[N+]([O-])O.[Cd] |  | 1.83 µM (active) |
| C[N+](C)(C)CC(=O)[O-] | inactive |  |
